From PubChem BioAssay
In the library only some 11% were active in any assay of this set; here they are far more common.
G9a inh – inhibitors of human histone lysine methyltransferase G9a | 350,000 compounds, 8.8% hits | G9a H3K9 monomethylation, AlphaScreen, 2 h | Q96KQ7 | Potency, µM (doses to about 102 µM), for inactives: at the top dose activity, negative = inhibition, most hits filed as inhibitors; also: % is scaled to controls: 0 for no effect and ±100 for the full control effect; nearly all actives have a fitted effect of over 75% in size
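Compounds were preincubated with 20 nM G9a for 15 min, after which biotinylated H3K9 peptide (500 nM) and SAM (20 uM) started a 2 h room-temperature reaction. Monomethylated product was quantified by antibody-based AlphaScreen chemiluminescence.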
PLK1 PBD block – PLK1 (human) polo-box domain binding inhibition. Potency, µM, without a hit: max response, negative = inhibition, actives largely listed as inhibitors. P53350. Plk1 PBD binding of FITC phosphopeptide, fluorescence polarization. 360,000 compounds, 2.8% hits; also: series mostly up to about 57 µM; % is scaled to controls: 0 for no effect and ±100 for the full control effect; nearly all actives have a fitted effect of over 65% in size
JMJD2A Tudor – JMJD2A Tudor domain (human) inhibition | O75164 | AlphaScreen JMJD2A-Tudor / H3K4me3 peptide binding | Potency, µM (highest dose often 114 µM), for the others: at the top dose activity change, negative = inhibition, usual class: inhibitors | 390,000 compounds, 4.4% hits | AID 504339; also: % is scaled to controls: 0 for no effect and ±100 for the full control effect; nearly all actives have a fitted effect of over 50% in size
HP1b chromo inh – inhibitors of HP1-beta chromodomain binding to methylated histone tails. P83916. AlphaScreen HP1-beta / biotin-H3K9me3 peptide binding. Potency, µM (top dose mostly 114 µM), inactives show at the top dose activity change, negative = inhibition, hits mostly inhibitors. 390,000 compounds, 0.56% hits. AID 540317; also: nearly all actives have a fitted effect of over 70% in size
Target sequence (P83916 whole entry, looked up): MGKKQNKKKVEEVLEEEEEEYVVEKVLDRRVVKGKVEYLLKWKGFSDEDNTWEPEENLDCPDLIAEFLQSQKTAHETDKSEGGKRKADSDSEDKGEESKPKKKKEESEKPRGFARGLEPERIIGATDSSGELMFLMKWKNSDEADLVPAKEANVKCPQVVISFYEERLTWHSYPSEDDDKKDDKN
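AlphaScreen: HP1-beta (50 nM) preformed 30 min with biotin-H3(1-18)K9me3 peptide (50 nM) in PBS pH 7.4, 0.01% Tween-20. Compound added for 30 min at RT, then streptavidin donor/nickel chelate acceptor beads (10 ug/mL) for 30 min.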
VDR inhibitor – blocks the human vitamin D receptor; P11473; Potency, µM, without a hit: max response, negative = inhibition, most hits filed as inhibitors; 400,000 compounds, 0.93% hits; VDR-SRC2-3 peptide fluorescence polarization, 2 h; also: % is scaled to controls: 0 for no effect and ±100 for the full control effect
Target sequence (P11473 whole entry, looked up): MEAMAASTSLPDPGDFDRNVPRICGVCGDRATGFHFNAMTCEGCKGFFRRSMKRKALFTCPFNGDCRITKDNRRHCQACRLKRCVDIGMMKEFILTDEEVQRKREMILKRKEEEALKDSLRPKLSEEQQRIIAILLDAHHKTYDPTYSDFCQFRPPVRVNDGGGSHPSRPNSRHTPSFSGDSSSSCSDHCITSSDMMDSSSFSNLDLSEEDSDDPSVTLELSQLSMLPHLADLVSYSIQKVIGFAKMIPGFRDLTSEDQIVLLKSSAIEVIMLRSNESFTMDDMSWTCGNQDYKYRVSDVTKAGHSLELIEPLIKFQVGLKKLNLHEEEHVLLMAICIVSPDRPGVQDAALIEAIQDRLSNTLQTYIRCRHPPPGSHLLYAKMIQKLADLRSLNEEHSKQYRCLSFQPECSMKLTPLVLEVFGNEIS
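VDR–SRC2-3 interaction, FP format. Cmpds 23 nl via pintool, brief spin, 2 h ambient incubation.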
BAZ2B inh – inhibitors of human BAZ2B bromodomain. Q9UIF8. AlphaScreen BAZ2B-H3K14Ac peptide displacement. Potency, µM (series often up to 114 µM), without a hit: at the top dose activity change, negative = inhibition, actives largely listed as inhibitors. 360,000 compounds, 4.4% hits. AID 504333; also: % is scaled to controls: 0 for no effect and ±100 for the full control effect; nearly all actives have a fitted effect of over 60% in size
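AlphaScreen displacement: compounds (up to 110uM) incubated 30 min at room temperature with a preformed 50 nM BAZ2B/50 nM biotinylated H3K14Ac peptide complex in PBS pH 7.4 with Tween-20. Donor and acceptor beads at 10 ug/mL final added, 20 min light-protected before reading.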
* = called active by the depositor; u = inconclusive; x = no result shown; ! = not active in a repeat; [ ] = another dose, or the depositor's remark. Calls follow the shape of the dose curve; as a rule, active = well fitted curve in the direction sought with a large enough effect; inconclusive = small, poorly fitted or top-dose-only effect, or another doubt; inactive = no such curve, though single readings can be large; an effect the other way counts as inactive or inconclusive. Potency is read from the fitted curve at half-maximal effect.

SMILES	G9a inh	PLK1 PBD block	JMJD2A Tudor	HP1b chromo inh	VDR inhibitor	BAZ2B inh
Cc1ccc(N=C2C(=S)N(c3ccc(C)cc3)C(=N)N2/N=C/c2ccc(Cl)cc2)cc1	u	u	u	3.55µM*	u	u
CCN1/C(=C2/SC(=S)N(NC(C)=O)C2=O)Sc2ccccc21	x	-13.6%	-4.7%	33.6%	-8.9%	17.3%
Cc1cc(C(=O)O)ccc1-n1c(C)cc(C=C2C(=O)c3ccccc3C2=O)c1C	28.2µM*	u	u	-15.5%	-7.8%	-34.6%
C=C(CN(C)C)C(=O)c1ccc(OC2OC(COC(C)=O)C(OC(C)=O)C(OC(C)=O)C2OC(C)=O)cc1 (stereo not drawn)	x	15µM*	89.1µM*	56.2µM*	39.8µM*	x
COc1ccc(OC)c(NC(=O)c2c(NCc3ccc(OC)c(OC)c3)sc3c2CCC3)c1	u	x	u	-5.7%	6.5%	-21.7%
O=C(NCc1ccccc1)c1cc(C2COCCN2C(=O)c2ccc(Cl)cc2)on1 (stereo not drawn)	x	2.7%	x	x	x	x
COc1ccc(-c2cn(-c3ccc(C)c(Cl)c3)c(=S)[nH]2)cc1OC	50.1µM*	26.7µM*	-14.7%	-3.9%	21.9%	-10.0%
CC1(c2ccc(Cl)cc2)NC(=O)N(CC(=O)Nc2ccc(N3CCCCC3)cc2)C1=O (stereo not drawn)	50.1µM*	-14.1%	u	-23.5%	5.2%	u
COc1ccccc1Nc1nc(C)cs1	3.4%[2.33 µM]	16.8µM*!	-15.0%	-21.0%	-13.3%	79.4µM*!
COc1ccc(/C=N/NC(=O)COc2cccc3ccccc23)c(C(=O)O)c1OC	14.1µM*	-18.6%	-15.9%	11.4%	-17.3%	u
COc1ccc(NC(=O)c2c(NCc3cccs3)sc3c2CCCCC3)c(OC)c1	8.91µM*	x	44.7µM*	u	-4.6%	u
Cc1cc(C(=O)NN=C2CCCCC2)c2ccccc2n1	18.5%[59 µM]	-0.6%	7.0%	36.8%	-22.5%	-6.3%
NC(=O)NOCc1ccc(Cl)cc1Cl	3.5%	26.7µM*	-3.0%[11.4 µM]	-9.8%	-22.5%	1.6%
COC(=O)[C@@]1(Cc2ccc(OC)cc2)[C@H]2c3cc(C(=O)N4CCCC4)n(Cc4ccc(OC)c(OC)c4)c3C[C@H]2CN1C(=O)c1ccccc1	44.7µM*	x	x	x	x	u
COc1ccccc1NS(=O)(=O)c1ccc2[nH]c(=O)[nH]c2c1	17.7%	-8.0%	-0.7%	69.1%	5.0%	-26.3%
CCOC(=O)C1=C(CS(=O)(=O)c2ccccc2)NC(=O)NC1c1cc(OC)c(O)c(OC)c1 (stereo not drawn)	8.1%	-8.0%	-16.7%	20.1%	-2.4%	-11.5%
Cn1c(SCC(=O)c2ccccc2)nnc1-c1cccnc1	-9.2%[59 µM]	-2.7%	-15.0%	21.7%	5.4%	-29.6%
CCOc1nc(OCC)c2[nH]c(C(=O)O)c(Br)c2n1	x	-6.3%	25.1µM*	-7.1%	-5.3%	x
CCc1nc(Nc2ccccc2OC)c2oc3ccccc3c2n1	50.1µM*	-3.3%	3.7%	56.0%	1.1%	-2.7%
Nc1c(-c2ccccc2)c(CN2CCOCC2)nn1-c1ccc(F)cc1	20µM*	-1.5%	8.3%	18.8%	-6.4%	-12.2%
CCOC(=O)c1c(-c2ccc(-c3ccccc3)cc2)csc1NC(=O)C1C2CCC(O2)C1C(=O)O (stereo not drawn)	x	10.6µM*	-14.2%[57.1 µM]	u	-19.8%	u
Clc1ccc(OCc2nnc(SCCN3CCCCC3)n2Cc2ccco2)cc1	u	-13.3%	u	13.0%	-15.5%	89.1µM*
Cc1ccc(-n2c(N)c(C#N)c(-c3ccccc3)c(C#N)c2=O)cc1	-1.1%[59 µM]	2.2%	-15.5%	33.2%	-20.3%	13.1%
O=S(=O)(Nc1ccc(N2CCCCC2)cc1)c1ccc(F)cc1F	44.7µM*	-4.8%	u	-35.0%	-11.5%	u
O=C(/C=C/NNC(=O)c1ccccc1)c1ccc(Br)cc1	-40.9%	-8.8%	-26.4%	21.8%	13.1%	u
SMILES	G9a inh	PLK1 PBD block	JMJD2A Tudor	HP1b chromo inh	VDR inhibitor	BAZ2B inh
CCC1CN(S(=O)(=O)c2cc(-c3onc(C)c3C)ccc2C)c2cc(Cl)ccc2O1 (stereo not drawn)	3.7%[59 µM]	x	11.0%	33.1%	14.9%	0.5%
Cc1ccc2c(c1)NC(=O)C(CC(=O)NCCN(C)C)O2 (stereo not drawn)	44.7µM*	-10.3%	-14.8%	49.4%	10.0%	-0.2%
O=C1c2ccccc2-c2onc3ccc(Oc4ccccc4)c1c23	8.91µM*	26.5%	u	-26.8%	u	u
O=C(NCc1ccco1)C(=O)c1c[nH]c2ccccc12	28.0%[12.7 µM]	-6.0%	-24.7%	34.8%	-0.1%	u
Cc1c(C(=O)NCc2ccccc2)sc2nc3n(c(=O)c12)CCCCC3	10µM*	x	u	33.2%	2.0%	u
CCOc1cc(C2C(C(=O)c3ccc(C)o3)=C(O)C(=O)N2CCc2ccccc2)ccc1O (stereo not drawn)	44.7µM*	-7.0%	u	14.9%	-6.2%	u
CCOC(=O)Cn1c(=O)n(CC2CCCO2)c2nc(-c3ccc(C)cc3)nc(C(N)=O)c21 (stereo not drawn)	4.1%[59 µM]	x	-10.2%	24.2%[57 µM]	2.2%	4.3%
CC(C)CN(C)C(=O)CC1C(=O)NCCN1C (stereo not drawn)	x	-14.1%	-3.1%	24.3%	23.5%	-3.9%
COC(=O)c1sc(NC(=O)c2cccc([N+](=O)[O-])c2)c(C(N)=O)c1C	10µM*	26.7µM*	-10.9%	u	-25.6%	0.9%
CC(C)(C)OC(=O)NCCCCCc1cn([C@@H](CO)C(=O)NCCCCCCCCCCC(=O)N2CCN(C(=O)OC(C)(C)C)CC2)nn1	12.5%[2.33 µM]	-4.8%	-13.8%	6.4%	-8.2%	6.8%
COc1ccccc1NC(=S)NNC(=O)c1c(Cl)c(C)nn1C	25.1µM*	-5.3%	-19.9%	20.0%	8.0%	-27.6%
Cc1cc(-c2csc(N)n2)c(C)n1CCC(C)C	10µM*	-14.9%	50.1µM*	-31.2%	55.9%	u
CSc1nsc2nc(=O)c(/C=C3\C(C)=Nc4ccccc43)c(N)n12	17.8µM*	-18.3%	-31.7%	19.4%	3.0%	u
CCOC(=O)c1[nH]c2ccc(OC)cc2c1NC(=O)CCN1CCC(C)CC1	4.47µM*	3.9%	4.8%	24.6%	-8.7%	-16.4%
CC(=O)N1c2ccccc2C(=O)C1N1CCN(c2ccc(Cl)cc2)CC1 (stereo not drawn)	-48.1%[59 µM]	x	-17.5%	10.8%	7.8%	-1.4%
Cc1ccc(C)c(N(C)C(=O)C2CCN(c3ncnc4c3nc3n4CCCCC3)CC2)c1	0.8%[59 µM]	x	-11.6%	4.9%	12.3%	4.4%
CC(C)C[C@H]1CN(CCCC[C@@H]2CNC(=O)C(=O)N2CCc2ccccc2)C(=O)C(=O)N1CCc1ccccc1	x	0.7%	x	x	x	x
